Laboratory results published in PubChem BioAssay (NCI).
Compounds without any hit were thinned out: in the full panel of roughly 83,000, 20% have a hit.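 How to read the values: 0–100, growth inhibition (40 = 60% inhibited); 0, no net growth; -100 to 0, cell death (-40 = 40% of starting cells died; -100 = all dead).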 Values without a mark were called inactive. Active and inactive are the calls of the source. The calls were made as follows: active = growth percent below 10; inactive = the rest.

How the values were obtained:
Assay in all cases: NCI-60 one-dose screen, 48 h (100 = growth as untreated, 0 = no growth, -100 = all killed)
Conditions in all cases: 10 µM unless noted
DU-145 prostate = system: DU-145 prostate
K-562 leukemia = system: K-562 leukemia
MALME-3M melanoma = system: MALME-3M melanoma
MDA-MB-231 breast = system: MDA-MB-231 breast
RXF 393 renal = system: RXF 393 renal
SF-268 CNS = system: SF-268 CNS
SF-295 CNS = system: SF-295 CNS
SF-539 CNS = system: SF-539 CNS
UACC-257 melanoma = system: UACC-257 melanoma
M14 melanoma = system: M14 melanoma
HCT-15 colon = system: HCT-15 colon
HT29 colon = system: HT29 colon
SNB-75 CNS = system: SNB-75 CNS
SNB-19 CNS = system: SNB-19 CNS
SK-MEL-5 melanoma = system: SK-MEL-5 melanoma
LOX IMVI melanoma = system: LOX IMVI melanoma
SK-MEL-28 melanoma = system: SK-MEL-28 melanoma
PC-3 prostate = system: PC-3 prostate
UACC-62 melanoma = system: UACC-62 melanoma
U251 CNS = system: U251 CNS

| SMILES | growth (DU-145 prostate) | growth (K-562 leukemia) | growth (MALME-3M melanoma) | growth (MDA-MB-231 breast) | growth (RXF 393 renal) | growth (SF-268 CNS) | growth (SF-295 CNS) | growth (SF-539 CNS) | growth (UACC-257 melanoma) | growth (M14 melanoma) | growth (HCT-15 colon) | growth (HT29 colon) | growth (SNB-75 CNS) | growth (SNB-19 CNS) | growth (SK-MEL-5 melanoma) | growth (LOX IMVI melanoma) | growth (SK-MEL-28 melanoma) | growth (PC-3 prostate) | growth (UACC-62 melanoma) | growth (U251 CNS) [%] |
| --- | --- | --- | --- | --- | --- | --- | --- | --- | --- | --- | --- | --- | --- | --- | --- | --- | --- | --- | --- | --- |
| COc1ccc(C2CC(c3cc(OC)c(OC)c(OC)c3)=NN2c2ccc(S(N)(=O)=O)cc2)cc1 (stereo unspecified) | 85.7% | 33.1% | 101% | 51.3% | 79.3% | 72.9% | 55.2% | 77.8% | 73.7% | 64.6% | 66.8% | 59.3% | 33.1% | 74% | 58.2% | 52.9% | 76.9% |  |  |  |
| O=C1CC2c3cc(-c4cc5ccccc5o4)ccc3CCN2C(=O)N1c1ccccc1 (stereo unspecified) | 96.5% | 58.4% | 71.6% | 93.3% | 114% | 92.4% | 90% | 106% | 87.8% | 90.7% | 54.6% | 85.7% | 73.8% | 89.6% | 82.7% | 94.4% | 99.8% | 51.9% | 81.1% |  |
| CCCCC(=O)N/N=C/c1cc(I)cc(I)c1O | 51% | 32.1% | 75.8% | 57% | 74.6% | 43.1% | 41.2% | 28.8% | 41.8% | 56.4% | 15.6% | 56.2% | 62.8% | 62.9% | 78.9% | 38.9% | 58.8% | 47% | 38.8% |  |
| Cc1ccccc1-n1nnc(C(=O)Nc2nc(-c3ccccc3)c(-c3ccccc3)s2)c1C | 87.6% [50 µM] | 53.5% [50 µM] | 80% [50 µM] | 85.3% [50 µM] | 69% [50 µM] | 69.6% [50 µM] | 80.6% [50 µM] | 77.1% [50 µM] | 61.5% [50 µM] | 78.7% [50 µM] | 67.3% [50 µM] | 78.7% [50 µM] | 5.92% [50 µM] (active) | 49.5% [50 µM] | 80.5% [50 µM] | 80.7% [50 µM] | 87.2% [50 µM] |  | 69.9% [50 µM] |  |
| COc1ccc(OC)c2ncccc12 | 112% | 96% | 89.7% | 109% | 107% | 102% | 95% | 102% | 110% | 93.5% | 96.3% | 97.4% | 88.6% | 110% |  | 95.6% |  | 92% | 114% |  |
| O=C1/C(=C/c2ccc(F)cc2)CN(Cc2cn(CCNc3ccnc4cc(Cl)ccc34)nn2)C/C1=C\c1ccc(F)cc1 | 5.98% (active) | 5.23% (active) | -80.6% (active) | -39.7% (active) | -97.2% (active) | -80.2% (active) | -55.5% (active) | -78.5% (active) | -72.5% (active) | -49.7% (active) | -60.5% (active) | -79.2% (active) | 50% | -74.4% (active) | -100% (active) | -93.8% (active) | -79.7% (active) |  |  |  |
| CCOC(=O)c1cn2c3c(cc(F)cc3c1=O)C(CC)c1ccccc1C2 (stereo unspecified) | 104% | 78.1% | 90.8% | 104% | 118% | 96.8% | 91.5% | 97.5% | 96.3% | 114% | 57.8% | 95.9% | 92.3% | 103% |  | 84.9% | 98.9% | 81.6% | 105% |  |
| CCOC(=O)c1sc(NC(=O)CN2CCC(Cc3ccccc3)CC2)nc1C | 102% | 93.9% | 82.4% | 119% | 111% | 106% | 42.3% | 106% | 127% | 101% | 92.9% | 79.8% | 109% | 104% |  | 96.7% | 110% | 93.1% | 114% |  |
| O=c1oc2ccccc2cc1-c1csc(N=Nc2c(O)[nH]c3ccc(Cl)cc23)n1 | 108% | 98.7% | 105% | 102% | 129% | 98.4% | 98.6% | 94.5% | 80.1% | 111% | 99.5% | 101% | 93.3% | 99.2% | 104% | 97.7% | 103% | 100% | 98.2% |  |
| Cn1c(=O)c(S(=O)(=O)c2ccccc2)cc2ccc3c(cnn3-c3ccc(Cl)cc3)c21 | 82.9% | 91.6% | 85.1% | 75.7% | 55.8% | 80.6% | 90.2% | 45% | 83.4% | 83.7% | 73% | 79.2% | 38.9% | 90.1% | 84.6% | 78.9% | 84.6% | 79.9% | 89.1% |  |
| CCCCCCCCCCCC(=O)[O][Sn]([CH2]CCC)([CH2]CCC)[CH2]CCC | -98.7% (active) | -29.9% (active) | -96.1% (active) | -94.6% (active) | -72.4% (active) | -83.7% (active) | -83.8% (active) | -97.7% (active) | -96.5% (active) | -99.6% (active) | -87.2% (active) | -90.3% (active) | -100% (active) | -95.5% (active) | -97.8% (active) | -90.1% (active) | -99.1% (active) | -92.6% (active) |  |  |
| Cc1nc2cc(Nc3nc(Cl)nc(Nc4ccc(F)cc4)n3)ccc2n1Cc1ccccc1 | 64% | 85.2% | 107% | 82.1% | 77.1% | 91.1% | 96.4% | 70.2% | 89.7% | 109% | 72.1% | 94.5% | 90% | 92.4% |  | 43.3% | 106% | 78.8% | 82.4% |  |
| COc1nc2c(cc1S(=O)(=O)c1ccccc1)CCc1c-2cnn1-c1ccccc1 | 95.4% | 54.1% | 69.2% | 89.2% | 94.4% | 86.8% | 84.9% | 79% | 78.2% | 80.7% | 59.8% | 54.7% | 65.8% | 89.3% | 86.6% | 90% | 82.9% | 50.3% | 69.4% |  |
| O=[N+]([O-])c1cc2c(cc1Br)C1C(C3C2C(Cl)(Cl)C(Cl)=C(Cl)C3(Cl)Cl)C(Cl)(Cl)C(Cl)=C(Cl)C1(Cl)Cl (stereo unspecified) | 108% | 105% | 80.8% | 108% | 96.9% | 102% | 95.8% | 94.9% | 92.9% | 90.6% | 103% | 102% | 85.8% | 106% | 102% | 91.9% | 102% | 85.1% | 87.1% |  |
| C[C@@H](Oc1cc(-c2cnn(C3CC4(CCCNC4)C3)c2)cnc1N)c1c(Cl)ccc(F)c1Cl (stereo partly specified) | 36.7% | 0.205% (active) | -64.7% (active) | 2.82% (active) | -9.61% (active) | 23% | 14.4% | 11.2% | -87.2% (active) | -59.5% (active) | 16.2% | -47.7% (active) | 10.3% | 72.3% |  | -73% (active) | -67.2% (active) | 15.6% | 14.3% |  |
| FC(F)(F)c1cc(CNc2nc(Cl)ncc2Br)cc(C(F)(F)F)c1 | 98.9% | 50.2% | 91.1% | 89% | 92.6% | 93.4% | 88.4% | 85% | 80.8% | 93.9% | 79.7% | 98.4% | 66.6% | 107% | 95.4% | 98.4% | 94% |  | 77.2% |  |
| COc1cc(/C=C/C(=O)CC(=O)/C=C/c2cc(Br)c(OC)c(OC)c2)cc(Br)c1OC | 108% | 73.3% | 96.6% | 101% | 114% | 104% | 102% | 102% | 93.1% | 96.9% | 109% | 103% | 93.7% | 99.8% | 108% | 97.8% | 106% |  | 101% |  |
| Cc1nn(-c2ccccc2)c2nc3nc4c(c(N)c3c(-c3ccc(Cl)cc3)c12)CCCC4 | 109% | 53.4% | 108% | 91.5% | 90.9% | 105% | 96% | 96.9% | 91.9% | 106% | 93.3% | 91.5% | 101% | 108% |  | 94.4% | 97.2% | 94.7% | 108% |  |
| COc1ccc(NC(=O)c2ccc3c(c2)nc(-c2ccc(Cl)cc2)n3-c2cc(C(C)(C)C)[nH]n2)cc1 | 90.2% | 86% | 91.1% | 95.4% | 79.1% | 76.2% | 67.8% | 87.6% | 96.4% | 82.3% | 82.6% | 116% | 77.8% | 82.6% |  |  |  | 68.1% | 79.6% |  |
| C=C(C)CCCC(C)CC#N (stereo unspecified) | 105% | 105% | 88% | 115% | 105% | 94.6% | 94.3% | 95.6% | 104% | 96.5% | 101% | 93.9% | 91.3% | 110% |  | 99.2% | 106% | 95.7% | 111% |  |
| O=C1NC(=S)S/C1=C\c1cccc([N+](=O)[O-])c1 | 111% | 68.5% | 153% | 93.8% | 153% | 89.9% | 91.3% | 88.6% | 88.8% | 97.4% | 93.3% | 109% |  | 98% | 89.9% | 88.9% | 112% | 88.1% | 70% | 92.7 |
| O=C(Nc1ccc(Cl)c(Cl)c1)OCn1ncc2ccc([N+](=O)[O-])cc21 | 108% | 88% | 78.5% | 75.7% | 83.2% | 82.3% | 88.4% | 78.1% | 90.2% | 94.7% | 84.9% | 103% | 67.8% | 92.9% |  | 78.8% | 108% |  | 73.6% |  |
| COc1ccc(-c2c(-c3cc4c(c(OC)c3OC)OCO4)noc2N)cc1 | 12.2% | 16.1% | 56.7% | 48.7% | -13.6% (active) | 45.8% | 2.69% (active) | 1.11% (active) | 66.8% | 12.6% | 27% |  | 22.8% | 40.6% | 16.5% | 43.7% | 49.7% | 12.2% | 37.5% | 32.4 |
